Experimental data reported in PubChem BioAssay (Tox21).
“And” between values parts separate entries of the source, which are not always exact repeats. Equal values may be shown once. Records with an inconclusive call do not appear. Entries that show only a call come without a potency. The source made the active and inactive calls. Calls come from the whole dose curve; as a rule, active = well fitted cell-killing curve with a large enough effect in the repeat runs; inconclusive = weak or mixed curves, or effect the other way; inactive = flat fitted curve, though single readings scatter.

Assay: qHTS assay to identify small molecule antagonists of the retinoid acid receptor (RAR) signaling pathway - cell viability counter screen (AID 1159551); note: nearly all actives have a fitted effect of over 35% in size
Conditions: C3RL4 cells viability, ATP luminescence (CellTiter-Glo), 6 h; series mostly up to 92.4 µM
Excerpt: U.S. Tox21 Program National Center for Advancing Translational Sciences [NCATS] NIH Chemical Genomics Center [NCGC] U.S. Environmental Protection Agency [EPA] National Institutes of Environmental Health Sciences [NIEHS] National Toxicology Program [NTP] U.S. Food and Drug Administration [FDA] Tox21 Assay Overview: All-trans Retinoic acid (atRA) is the potent natural metabolite of retinol and plays an important role in normal embryonic development and maintenance of cellular phenotype in adult animals. atRA is the activating ligand for the retinoic acid receptors (RARs) which form heterodimers with retinoid X receptors (RXRs) on the retinoic acid response element (RARE). Through activation of the RAR/RXRs nuclear receptors, atRA regulates the transcription of a large number of protein-coding genes and regulatory RNAs. Intracellular levels of atRA are controlled by the retinol signaling pathway (RSP) that regulates the biosynthesis and catabolism of atRA to maintain physiological levels. Chemicals that interfere with the RSP can cause abnormal intracellular levels of atRA and therefore are potential developmental toxicants. To assess compounds for the potential adverse effect on embryonic development through interfering with retinol signaling, a cell-based RARE luciferase reporter gene assay was used. C3RL4 cell line (OARSA/CFSAN/FDA, Laurel, MD) was used to screen Tox21 10K compound library for identifying inhibitors of the RSP. Also cytotoxicity was assessed by determining the viability of cells based on the quantitation of ATP.
Tox21 Assay Protocol Summary: C3RL4 cells were seeded at 1,000/well in 4 uL of assay medium into white solid 1,536-well tissue culture plates (Greiner Bio-One North America Inc. Monroe, NC) using a Multidrop Combi (Thermo Scientific, Waltham, MA) dispenser. After incubation at 37 C and 5% CO2 for an overnight, 23 nL of compounds dissolved in DMSO, positive control or DMSO only were transferred by a Pintool station (Kalypsys, San Diego, CA). One ul of 1 uM (final concentration) of Retinol was added right after the compound addition by using a Flying Reagent Dispenser (FRD) (Aurora Discovery, San Diego, CA). After 6 hr incubation at 37 C and 5% CO2, 5 uL of CellTiter-Glo reagent (Promega Corporation, Madison, WI) was added to each assay plate using an FRD. Luminescence was quantified on a ViewLux plate reader (PerkinElmer, Waltham, MA) after 30 min incubation at room temperature.
Potency is the fitted concentration of half-maximal effect.

SMILES | Potency
CCCCNC(=O)OCC#CI | 68.2 µM (active)
C=CCOCC1CO1 (stereo not given) | inactive
CC(C)(C)OOC(C)(C)CCC(C)(C)OOC(C)(C)C | inactive
O=C(O)c1cc(I)cc(I)c1I | inactive
CCOP(=S)(S)OCC | inactive
CCC1(C2=NCCN2)Cc2ccccc2O1 (stereo not given) | inactive
CCCCCCCCCCCCCCCl | inactive
O=C=NC1CCCCC1 | inactive
CN(C)C(=O)Nc1cccc(OC(=O)NC(C)(C)C)c1 | inactive
C[CH2][Hg][S]c1ccccc1C(=O)O | 13.7 µM (active) and 18.8 µM (active)
Clc1ccc(Cl)c(Cl)c1 | inactive
CC(C)(C)c1ccc(CCOc2ncnc3ccccc23)cc1 | inactive
COC(=O)Cc1ccccc1 | inactive
CCCC1CCCCN1 (stereo not given) | inactive
OCCSSCCO | inactive
CN[C@@H](C)[C@H](O)c1ccccc1 | inactive
CCCN(CCC)c1c([N+](=O)[O-])cc(C(C)C)cc1[N+](=O)[O-] | inactive
C=CC(=O)OCC | inactive
CCCCCl | inactive
C[C@H](N)[C@H](O)c1ccc(O)c(O)c1 | inactive

SMILES | Potency
ClCc1ccccc1Cl | inactive
CCc1ccccc1N | inactive
C[C@]12CC[C@H]3[C@@H](CCC4=CC(=O)CC[C@@H]43)[C@@H]1CC[C@@H]2OC(=O)CCc1ccccc1 | inactive
COc1cc(CC#N)cc(OC)c1OC | inactive
O=C(O)c1cc(Cl)ccc1Cl | inactive
C=C(C)C(=O)OCCCCOC(=O)C(=C)C | inactive
CC(C)c1ccc(OP(=O)(Oc2ccc(C(C)C)cc2)Oc2ccc(C(C)C)cc2)cc1 | inactive
Nc1cccc2ccccc12 | inactive
CCC(=O)O[C@@H]1C=C2CCC3C(CCC4(C)C3CC[C@@H]4OC(=O)CC)C2CC1 (stereo not given in full) | inactive
CC(Cl)C(=O)O (stereo not given) | inactive
CN1CC[C@]23c4c5ccc(O)c4O[C@H]2[C@@H](O)CC[C@H]3[C@H]1C5 | inactive
O=C(O)C(Cl)(Cl)Br | inactive
CCCCC#N | inactive
C=CCc1ccccc1O | inactive
CCCC[P+](CC)(CCCC)CCCC (tested in a mixture with another compound) | inactive
c1ccc2c(c1)sc1ccccc12 | inactive
O=[N+]([O-])O[C@H]1CO[C@H]2[C@@H]1OC[C@H]2O[N+](=O)[O-] | inactive
N#CC1(N=NC2(C#N)CCCCC2)CCCCC1 | inactive
NC(=S)c1c(Cl)cccc1Cl | inactive
CCc1cnc(C2=NC(C)(C(C)C)C(=O)N2)c(C(=O)O)c1 (stereo not given) | inactive
